Screening results as filed in PubChem.
This is a sample that favours compounds with a hit; in the whole collection about 21% have one here.
Pf growth 48h = inhibits P. falciparum growth in the first generation, 48 h. P. falciparum luciferase growth in erythrocytes, 48 h. AID 504832. Potency, µM (top dose mostly 28.7 µM), most hits filed as inhibitors. 310,000 compounds, 5.9% hits
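Luciferase-expressing parasites in RBCs, 2% Hct / 0.1% parasitemia final; RPMI 1640 + 0.5% Albumax; 37 C, 5% CO2, one generation; luminescence read-out, lower signal = inhibition.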
HCV inhibitor = inhibitors of hepatitis C virus infection. Potency, µM (highest dose often 41.8 µM), hits mostly inhibitors. Huh7.5.1 HCVcc-Cre infection, luciferase reporter, 44 h. 340,000 compounds, 3.4% hits
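1,000 cells/well; 4 h culture; + compound; + HCVcc-Cre (~0.5 moi); 44 h; luciferase substrate, RT 15 min; read 15 sec.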
Cycloheximide cs = counter-screen for Shiga toxin inhibitors: cycloheximide protein synthesis inhibition | cell reporter, cycloheximide protein synthesis inhibition counterscreen | max response, % | 300,000 compounds, 12% hits | AID 2314; in the data active = max response mostly above about 13%, no sharp cut-off; inactive = mostly below about 14%; note: read at 38.3 µM for the half of the compounds with a filed dose
Pf growth 96h = inhibits malaria parasite growth, 96 h; P. falciparum luciferase reporter growth, 96 h; 320,000 compounds, 6.9% hits; AID 504834; Potency, µM (highest dose often 28.7 µM), most hits filed as inhibitors
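Delayed-death screen, second-generation endpoint: infected erythrocytes, 2% hematocrit, 0.05% parasitemia final; 96 hours at 37 C, 5% CO2; luciferase detection reagent; luminescence decrease equals reduced growth.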
Shiga toxin inh = blocks Shiga toxin action in Vero cells; Vero cells, Shiga toxin protein synthesis inhibition reporter; 290,000 compounds, 9.2% hits; inhibition, % at 38.7 µM; in the data active = inhibition mostly above about 28%, no sharp cut-off; inactive = mostly below about 43%
HCMV antiviral = human cytomegalovirus inhibition; HFF cells, HCMV-luciferase reporter, 72 h; stronger effect = lower value; AID 1259415; 410,000 compounds, 4.5% hits; activity change, negative = inhibition, % at 57.5 µM; in the data active = activity change below about -60%; inconclusive = no clear call, values can overlap the other calls; inactive = above about -39%
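Steps: HFFs plated, 16 h 37C; compounds added; HCMV-luciferase added to MOI 1 PFU/cell; 72 h 37C; OneGlo reagent, 5 min room temperature; luminescence read, normalized to controls.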
Numbers stand for hits. Unless noted, calls come from the whole dose curve; as a rule, active = well fitted inhibition curve with a large enough effect; inconclusive = small, poorly fitted or top-dose-only effect, or another doubt; inactive = no such curve, though single readings can be large or run the other way.

Screening CC1CC(C)CN(C(=O)C(C)N2CCN(S(=O)(=O)c3ccc(C(F)(F)F)cc3)CC2)C1 (stereo not given) returned HCV inhibitor inconclusive and HCMV antiviral inactive.
Screening [O-][n+]1c2ccccc2c2n1CCCN=C2c1ccc(Cl)cc1 returned Pf growth 48h inactive, HCV inhibitor inactive, Pf growth 96h inactive and HCMV antiviral inactive.
Screening O=C(CSc1nnc(CNc2cccc(C(F)(F)F)c2)n1Cc1ccco1)NCc1ccco1 returned Pf growth 48h inactive, HCV inhibitor inactive, Cycloheximide cs inactive, Pf growth 96h inactive, Shiga toxin inh inactive and HCMV antiviral inactive.
`CCCCn1c(N)c(N(CC)C(=O)CN2C(=O)NC(C)(c3ccccc3)C2=O)c(=O)[nH]c1=O` (stereo not given) gave HCV inhibitor inactive and HCMV antiviral inconclusive.
Cc1ccc(Nc2nnc(-c3ccc(N4CCOCC4)c([N+](=O)[O-])c3)c3ccccc23)cc1 was read as Pf growth 48h inactive, HCV inhibitor 25µM, Cycloheximide cs inactive, Pf growth 96h inconclusive, Shiga toxin inh inactive and HCMV antiviral -89.
Screening COc1cc2c(cc1NC(=O)COc1ccc(Br)cc1C)oc1ccccc12 returned HCMV antiviral inactive.
O=C(O)C1(O)C[C@H](O)C(O)[C@@H](O)C1 (stereo not given in full) was read as Pf growth 48h inactive, HCV inhibitor inactive, Pf growth 96h inactive and HCMV antiviral inactive.
COc1cc(/C=C2\SC(c3ccc(C)cc3)=NC2=O)cc(OC)c1O was read as Pf growth 48h inconclusive, HCV inhibitor inactive, Cycloheximide cs inactive, Pf growth 96h inconclusive, Shiga toxin inh inactive and HCMV antiviral -75.
For CN(CC(=O)Nc1ccc(F)cc1)C(=O)COc1ccc(C(=O)c2ccccc2)cc1 the results were Pf growth 48h inactive, HCV inhibitor inconclusive, Cycloheximide cs inactive, Pf growth 96h inactive, Shiga toxin inh inactive and HCMV antiviral inconclusive.
Screening CCC(C)C(=O)Nc1nc2ccc(S(C)(=O)=O)cc2s1 (stereo not given) returned Pf growth 48h inactive, HCV inhibitor inactive, Cycloheximide cs 20, Pf growth 96h inconclusive, Shiga toxin inh 37 and HCMV antiviral inactive.
For Cc1ccc2scc(N3CCc4ccccc4C3)c(=O)c2c1 the results were HCMV antiviral inactive.
Screening CC(C)c1nnc(SCC(=O)NCc2ccco2)n1C returned Pf growth 48h inactive, HCV inhibitor inactive, Cycloheximide cs inactive, Pf growth 96h inactive, Shiga toxin inh inactive and HCMV antiviral inactive.
`Cn1c(COc2ccc(C(=O)O)cc2)nc2ccccc21` gave Pf growth 48h inactive, HCV inhibitor inactive, Cycloheximide cs inactive, Pf growth 96h inconclusive, Shiga toxin inh inactive and HCMV antiviral inactive.
For COc1ccc(C(=O)N(CN2CCCC2=O)c2ccccc2OC)cc1OC the results were Pf growth 48h inactive, HCV inhibitor inactive, Cycloheximide cs inactive, Pf growth 96h 0.0041µM, Shiga toxin inh inactive and HCMV antiviral inactive.
For Nc1ncnc2c1ccn2[C@@H]1O[C@H](CO)[C@@H](O)[C@H]1O the results were HCV inhibitor 35µM, Cycloheximide cs inactive, Shiga toxin inh inactive and HCMV antiviral -106.
COc1ccc(-n2nc(C(=O)NCC(=O)NC3CCCC(C)C3C)c3ccccc3c2=O)c(OC)c1 (stereo not given) was read as Pf growth 48h inconclusive, HCV inhibitor inactive, Cycloheximide cs inactive, Pf growth 96h 5.86µM, Shiga toxin inh inactive and HCMV antiviral -61.1.
For CCOc1ccc(/C(C)=N/N2C(=O)C(CC(=O)Nc3ccc(OC)cc3[N+](=O)[O-])SC2=Nc2cccc(C)c2C)cc1 (stereo not given) the results were Pf growth 48h 2.08µM, HCV inhibitor inactive, Cycloheximide cs inactive, Pf growth 96h 2.33µM, Shiga toxin inh inactive and HCMV antiviral inconclusive.
`CCCn1c2ccccc2c2cnn(CC(=O)NCc3ccc(OC)cc3)c(=O)c21` gave HCMV antiviral inactive.
For O=C(O)CC1(CC(=O)Nc2ccc3c(c2)OCCCO3)CCCCC1 the results were Pf growth 48h inactive, HCV inhibitor inactive, Cycloheximide cs inactive, Pf growth 96h inactive, Shiga toxin inh inactive and HCMV antiviral inactive.
Screening O=C(Nc1ccc(Cl)cc1)Nc1cccc(C(=O)O)c1 returned Pf growth 48h inactive, HCV inhibitor inactive, Cycloheximide cs 52, Pf growth 96h 3.7µM, Shiga toxin inh 110 and HCMV antiviral inactive.
`CCOc1ccc(/C=N/Nc2cc(C)nc(N3CCOCC3)n2)cc1` gave Pf growth 48h inactive, HCV inhibitor inactive, Cycloheximide cs inactive, Pf growth 96h inactive, Shiga toxin inh inactive and HCMV antiviral inactive.
`Cc1ccc(C)c(NC(=O)C2CCCN(S(=O)(=O)c3c(C)nn(C)c3C)C2)c1` (stereo not given) gave Pf growth 48h inactive, HCV inhibitor inactive, Cycloheximide cs inactive, Pf growth 96h 2.94µM, Shiga toxin inh inactive and HCMV antiviral inactive.
O=c1sc2ccccc2n1CCCOc1ccccc1 was read as Pf growth 48h inactive, HCV inhibitor inconclusive, Cycloheximide cs 42, Pf growth 96h inactive, Shiga toxin inh 119 and HCMV antiviral inactive.
For O=C1CS/C(=N\N=C\c2ccccc2Cl)N1CC1CC1 the results were Pf growth 48h inactive, HCV inhibitor inactive, Cycloheximide cs inactive, Pf growth 96h inactive, Shiga toxin inh inactive and HCMV antiviral inactive.
`Cc1ccc2c(=O)n3c(nc2c1)C(Cc1ccccc1)NC(=O)c1cc(Cl)ccc1-3` (stereo not given) gave HCV inhibitor inactive and HCMV antiviral inconclusive.
`CC(C)Cn1c(CNC(=O)c2ccccc2)nc2ccccc21` gave Pf growth 48h inactive, HCV inhibitor inactive, Cycloheximide cs inactive, Pf growth 96h inactive, Shiga toxin inh inactive and HCMV antiviral inactive.
`COC(c1ccccc1)c1nnc(CCC(=O)N2CCCCCCC2)o1` (stereo not given) gave Pf growth 48h inactive, HCV inhibitor inactive, Cycloheximide cs 10.5, Pf growth 96h inconclusive, Shiga toxin inh inactive and HCMV antiviral inactive.
`CCOC(=O)CSc1nc2c(sc(=S)n2Cc2ccco2)c(=O)n1-c1ccc(F)cc1` gave Pf growth 48h 10µM, HCV inhibitor inconclusive, Cycloheximide cs inactive, Pf growth 96h inactive, Shiga toxin inh inactive and HCMV antiviral inactive.
COc1ccc(C=Nc2cccnc2N)cc1 was read as Pf growth 48h inactive, HCV inhibitor inactive, Cycloheximide cs 24 and Pf growth 96h inactive.
Cc1cc(NC(=O)c2cccc(F)c2)ncc1NC(=O)c1ccco1 was read as HCV inhibitor inactive, Cycloheximide cs 21, Shiga toxin inh inactive and HCMV antiviral inactive.
